# Laboratory results taken from PubChem BioAssay (NCATS).
# Records with an inconclusive call do not appear. A call without a number means that no potency is given here. Active and inactive are the calls of the source. The call rests on the fitted dose curve; in most records, active means well fitted curve in the direction sought with a large enough effect; inconclusive means small, poorly fitted or top-dose-only effect, or another doubt; inactive means no such curve, though single readings can be large or run the other way.
# Molecular target: Metallo-beta-lactamase type 2 (Klebsiella pneumoniae) (UniProt C7C422)
# Test: qHTS to identify inhibitors of the New Delhi Metallo-beta-lactamase (NDM): assay validation screen against the NCATS LOPAC Collection (AID 1794843)
# Conditions: NDM-1 enzyme, nitrocefin hydrolysis, absorbance 485 nm; series mostly up to 38.4 µM
# Source text: Assay Submitter (PI): James Inglese Ph.D., Patricia Dranchak Ph.D., Mahesh Aitha Ph.D.
# Assay Development and Screening Technology Laboratory (ADST)
# National Center for Advancing Translational Sciences (NCATS), Rockville, MD
# National Institute of Health (NIH), Bethesda, Maryland
# The metallo-beta-lactamases (MBL) are a main antibiotic resistance mechanism evolved by bacteria. There is an urgent clinical need for MBL inhibitors to mitigate this growing threat. To support a machine-based learning study, qHTS has been used to experimentally test inhibitors identified by prediction tools.
# PROTOCOL TABLE (as described by Inglese et al., 2007)
# SEQUENCE No. (e.g., 1, 2, 3, etc.); […] (e.g., enzyme, Incubation, Reagent, etc.); VALUE; DESCRIPTION
# 1; NDM-1; 4 uL of 3 nM enzyme in 50 mM HEPES (pH 7.0), 1 uM Zn2SO4, 0.01% Tween20; Use BioRaptr to dispense into Aurora black, clear bottom low base 1536-well plates
# 2; Compounds; 23 nL; Use Pin Tool (Wako) to transfer DMSO control and library compounds in DMSO
# 4; Reagent; 2 uL of 50 uM nitrocefin
# 6; Detector; Absorbance at 485 nm (bandwidth = 5 nm, 25 flashes/well) on Tecan Infinity
# NOTES (numbers refer to sequence above)
# 1; Column 1 of each plate received assay buffer without enzyme and columns 2-48 received enzyme for a final assay concentration of 2 nM.
# 2; Control plate contained DMSO in columns 1, 2, 3, and 4.
# 3; Compound interaction with enzyme.
# 5; Substrate interaction with enzyme, plateau phase of kinetics.
# 6; Default reader settings were applied for absorbance read at 485 nm, bandwidth = 5 nm, 25 flashes/well.
# Inglese J, Shamu CE, Guy RK. 2007. Reporting data from high-throughput screening of small-molecule libraries. Nat Chem Biol. doi:10.1038/nchembio0807-438
# Yasgar A, Shinn P, Jadhav A, Auld D, Michael S, Zheng W, Austin CP, Inglese J, Simeonov A. 2008. Compound Management for Quantitative High-Throughput Screening. J Lab Autom 13:79 - 89. doi:10.1016/j.jala.2007.12.004
# Potency means the concentration at half of the fitted maximal effect.
# Metallo-beta-lactamase type 2 (Klebsiella pneumoniae), sequence (C7C422 whole entry, looked up): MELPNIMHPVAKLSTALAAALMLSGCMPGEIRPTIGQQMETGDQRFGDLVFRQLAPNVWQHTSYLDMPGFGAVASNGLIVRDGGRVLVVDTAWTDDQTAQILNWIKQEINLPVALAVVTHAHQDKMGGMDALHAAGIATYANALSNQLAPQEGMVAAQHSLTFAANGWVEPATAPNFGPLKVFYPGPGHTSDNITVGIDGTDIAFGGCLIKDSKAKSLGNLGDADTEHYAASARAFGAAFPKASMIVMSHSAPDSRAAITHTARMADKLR
row,Structure (SMILES),Potency
1,CC(N)Cc1c[nH]c2ccc(OCc3cccs3)cc12 (stereo not given),inactive
2,Cc1o[nH]c(=O)c1CC(N)C(=O)O (stereo not given),inactive
3,NC(N)=NOCC[C@H](N)C(=O)O,inactive
4,NC(Cc1cc(O)c(O)cc1O)C(=O)O (stereo not given),3.98 µM (active)
5,N[C@@]1(C(=O)O)CC[C@@H](C(=O)O)C1,inactive
6,C[N+](C)(C)CCOC(=O)CBr,inactive
7,NNC(=O)c1ccc(O)cc1,inactive
8,C[N+]1(C)CCc2cc3c(cc2[C@H]1[C@@H]1OC(=O)c2c1ccc1c2OCO1)OCO3,inactive
9,CC(C)NP(=O)(NC(C)C)OP(=O)(NC(C)C)NC(C)C,inactive
10,C[N+]1(C)C2CCC1CC(OC(=O)c1c[nH]c3ccccc13)C2 (stereo not given),inactive
11,C[C@H](N)Cc1cccc(C(F)(F)F)c1,inactive
12,CCCN(CCC)C1CCc2cccc(O)c2C1 (stereo not given),inactive
13,C[N+](C)(C)CC#CCN1CCCC1=O,inactive
14,O=[N+]([O-])c1ccc2nc(N3CCNCC3)ccc2c1,inactive
15,CC(C)(C)OC(=O)NC1[C@H]2CNC[C@@H]12 (stereo not given in full),inactive
16,O=[N+]([O-])/C=C/c1ccc2c(c1)OCO2,inactive
17,O=C1CC[C@@]2(O)C3Cc4ccc(O)c5c4C2(CCN3CC2CC2)[C@H]1O5 (stereo not given in full),inactive
18,COC(=O)N1CCN(C(=O)Cc2ccc(Cl)c(Cl)c2)C(CN2CCCC2)C1 (stereo not given),inactive
19,CCCC[N+]1(C)C2CC(OC(=O)[C@H](CO)c3ccccc3)CC1C1OC12 (stereo not given in full),inactive
20,Cc1cc([C@@H]2CCCN2C)on1,inactive

row,Structure (SMILES),Potency
1,C[N+](C)(C)CC#CCOC(=O)Nc1cccc(Cl)c1,inactive
2,Clc1cc(I)cc(Cl)c1NC1=NCCN1,inactive
3,CCCN(CCC)[C@@H]1CCc2cccc(O)c2C1,inactive
4,CC(N)c1cccc(Cl)c1Cl (stereo not given),inactive
5,O=C1/C(=C/c2ccccc2)C[C@@]2(O)[C@H]3Cc4ccc(O)c5c4[C@@]2(CCN3CC2CC2)[C@H]1O5,inactive
6,CP(=O)(O)C1=CCNCC1,inactive
7,C[C@H](Cc1ccc2c(c1)OC(C(=O)O)(C(=O)O)O2)NC[C@H](O)c1cccc(Cl)c1,inactive
8,OCc1cnc[nH]1,inactive
9,O=c1ccc2[nH]cc(C3=CCNCC3)c2[nH]1,inactive
10,O=[N+]([O-])c1cc(O)c(O)c([N+](=O)[O-])c1,inactive
11,CCn1cnc2c(Nc3cccc(Cl)c3)nc(N[C@@H]3CCCC[C@@H]3N)nc21,inactive
12,COc1ccc2[nH]cc(CCN)c2c1,inactive
13,CC(N)Cc1c[nH]c2ccc(O)cc12 (stereo not given),inactive
14,O=S1(=O)N(CCN2CC=C(c3c[nH]c4cc(F)ccc34)CC2)c2cccc3c2N1CCC3,inactive
15,COc1ccc(OC)c(C(O)C(C)N)c1 (stereo not given),inactive
16,COc1ccc(CNC(=O)/C=C/c2ccc3[nH]cc(CCN(C)C)c3c2)cc1,inactive
17,CC(N)[C@H](O)c1ccc(O)c(O)c1 (stereo not given in full),inactive
18,NC(C(=O)O)c1cc(=O)[nH]o1 (stereo not given),inactive
19,CN(N=O)c1cc(O)ccc1O,inactive
20,NC(=O)c1ccc(OCC(O)CN2CC=C(c3ccc(F)cc3)CC2)cc1 (stereo not given),inactive
